± gives the standard deviation.
Tests used:
Conditions in all cases: modulator concentration 10 µM
[1] = tested on: RAW-Dual (murine macrophage reporter line); assay: NF-kB reporter (SEAP) activity fold change vs agonist alone; higher = enhanced NF-kB activity
How it was run: (§1)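 In 384-well plates holding 50 000 RAW-Dual murine macrophage reporter cells per well, compound at 10 μM final was pre-incubated for 1 hour at 37 °C, after which a PRR agonist was added overnight. Supernatant SEAP read with QUANTI-Blue at 620 nm absorbance reported NF-κB, and Lucia luciferase read with QUANTI-Luc luminescence reported IRF. Fold change values come from dividing each reporter signal by the mean of agonist-only control wells on the same plate, averaged over replicate plates with propagated errors.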

[2] = tested on: RAW-Dual (murine macrophage reporter line); assay: IRF reporter (Lucia luciferase) activity fold change vs agonist alone; higher = enhanced IRF activity
How it was run: as §1

[3] = tested on: RAW-Dual (murine macrophage reporter line); assay: viability score (confluency relative to resting cells, overnight) (fraction); higher = more viable, active = viable (0.7 or more)
How it was run: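 In 384-well plates, RAW-Dual macrophages received compound at a final 10 μM overnight. Two confluency masks were then made with IncuCyte software from IncuCyte images of all imaged wells. The viability score is defined as confluency relative to resting cells. Passing the cutoff required both masks to lie above 70% of resting cells.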

[4] = agonist: CpG ODN 1826 0.5 ug/mL

Row | SMILES | NF-kB reporter [1, 4] | NF-kB reporter ([1]; agonist: LPS 0.1 ug/mL) | NF-kB reporter ([1]; agonist: MPLA […]) | IRF reporter ([2]; agonist: 3'3'-cGAMP 10 ug/mL) | IRF reporter ([2]; agonist: LPS 0.1 ug/mL) | IRF reporter ([2]; agonist: MPLA […]) | viability score [3]
1 | CC(C)c1ccc2oc3nc(N)c(C(=O)O)cc3c(=O)c2c1 | 1.2 ± 0.16 | 1.23 ± 0.15 | 0.91 ± 0.052 | 0.858 ± 0.026 | 1.28 ± 0.32 | 1.16 ± 0.18 | 0.993 (active)
2 | COc1ccc(C=NNC(=O)C2COc3cc4ccccc4cc3O2)c(O)c1 (stereo unspecified) | 0.993 ± 0.094 | 0.966 ± 0.054 | 0.98 ± 0.079 | 0.956 ± 0.031 | 1.31 ± 0.18 | 1.1 ± 0.15 | 1.01 (active)
3 | COC(=O)C1=C(C)NC(C)=C(C(=O)OCCN2CCN(C(c3ccccc3)c3ccccc3)CC2)C1c1cccc([N+](=O)[O-])c1.Cl.Cl (stereo unspecified) | 0.241 ± 0.082 | 0.588 ± 0.22 | 0.799 ± 0.051 | 0.132 ± 0.008 | 0.888 ± 0.27 | 1.32 ± 0.18 | 0.975 (active)
4 | Cn1ccnc1Sc1nc(Nc2cccc(Cl)c2)nc(N2CCOCC2)n1 | 0.519 ± 0.045 | 1.03 ± 0.12 | 1.21 ± 0.13 | 0.474 ± 0.019 | 1.24 ± 0.14 | 1.09 ± 0.23 | 1.01 (active)
5 | CCOC(=O)N1CCC(=C2c3ccc(Cl)cc3CCc3cccnc32)CC1 | 1.07 ± 0.24 | 1.09 ± 0.21 | 0.953 ± 0.053 | 0.725 ± 0.04 | 1.06 ± 0.097 | 1.33 ± 0.29 | 0.989 (active)
6 | C[C@H](Cc1cc2c(c(C(N)=O)c1)N(CCCO)CC2)NCCOc1ccccc1OCC(F)(F)F | 1.2 ± 0.2 | 1.09 ± 0.29 | 1.03 ± 0.057 | 0.732 ± 0.058 | 1.05 ± 0.26 | 0.893 ± 0.2 | 0.998 (active)
7 | Cn1c(=O)[nH]c(=O)c2c1nc(N1CCCCC1)n2CCC#N | 1.1 ± 0.07 | 1.09 ± 0.07 | 0.952 ± 0.071 | 0.945 ± 0.033 | 1.33 ± 0.093 | 1.1 ± 0.16 | 1 (active)
8 | CCC(C)(C)C(=O)O[C@H]1C[C@@H](C)C=C2C=C[C@H](C)[C@H](CC[C@@H]3C[C@@H](O)CC(=O)O3)[C@H]21 | 2.33 ± 0.12 | 1.54 ± 0.13 | 1.82 ± 0.084 | 0.599 ± 0.061 | 0.747 ± 0.062 | 0.639 ± 0.17 | 0.219 (inactive)
9 | O=C(NN=Cc1ccc([N+](=O)[O-])o1)c1ccc(O)cc1 | 2.16 ± 0.17 | 1.49 ± 0.097 | 1.62 ± 0.066 | 0.956 ± 0.063 | 1.77 ± 0.18 | 1.22 ± 0.22 | 0.938 (active)
10 | CC(C)(C)c1ccc(C2=NC(=Cc3cccc4ccccc34)C(=O)O2)cc1 | 0.986 ± 0.078 | 1.05 ± 0.082 | 0.97 ± 0.034 | 0.857 ± 0.11 | 1.1 ± 0.11 | 1 ± 0.19 | 1 (active)
11 | CC12CCC(CC1)C(C)(C)O2 | 1.17 ± 0.28 | 1.05 ± 0.14 | 0.968 ± 0.074 | 0.956 ± 0.033 | 1.21 ± 0.15 | 1.15 ± 0.12 | 0.994 (active)
12 | CC1CCN(C2=NC(=O)C(=Cc3cccc4ccccc34)S2)CC1 | 1.06 ± 0.087 | 0.987 ± 0.076 | 0.954 ± 0.057 | 0.963 ± 0.05 | 1.54 ± 0.23 | 1.2 ± 0.18 | 1.01 (active)
13 | O=C(CCC(=O)NN=Cc1ccc(O)cc1)NN=Cc1ccc(O)cc1 | 0.915 ± 0.073 | 0.963 ± 0.062 | 0.947 ± 0.036 | 0.973 ± 0.12 | 0.974 ± 0.04 | 0.787 ± 0.085 | 1 (active)
14 | O=C(O)CCCNCP(=O)(O)CCc1ccccc1 | 0.97 ± 0.099 | 0.91 ± 0.093 | 0.881 ± 0.083 | 0.964 ± 0.048 | 0.989 ± 0.14 | 0.963 ± 0.19 | 1.03 (active)
15 | O=C1Nc2ccc(Cl)cc2[C@@](C#CC2CC2)(C(F)(F)F)O1 | 0.352 ± 0.029 | 0.486 ± 0.024 | 0.631 ± 0.02 | 0.964 ± 0.056 | 0.715 ± 0.092 | 1.47 ± 0.2 | 0.114 (inactive)
16 | CCCCCCc1ccc(O)cc1O | 1.02 ± 0.14 | 0.919 ± 0.21 | 0.874 ± 0.058 | 0.588 ± 0.057 | 1.2 ± 0.23 | 1.2 ± 0.13 | 0.298 (inactive)
17 | Cc1ccc(NC(=O)c2ccccc2Oc2ccccc2)cc1 | 0.689 ± 0.055 | 1.1 ± 0.097 | 1.24 ± 0.059 | 0.881 ± 0.08 | 1.09 ± 0.14 | 1.76 ± 0.41 | 1 (active)
18 | Clc1ccc(Nc2nnc(Cc3ccncc3)c3ccccc23)cc1 [Prestw-1358] | 0.987 ± 0.056 | 1.07 ± 0.069 | 0.85 ± 0.07 | 0.785 ± 0.028 | 1.08 ± 0.069 | 1.1 ± 0.11 | 0.997 (active)
19 | C=CC(=O)N1CCC(Oc2cc3c(Nc4ccc(Cl)c(Cl)c4F)ncnc3cc2OC)CC1 | 0.879 ± 0.037 | 0.909 ± 0.095 | 1.05 ± 0.061 | 1.08 ± 0.064 | 1.36 ± 0.3 | 1.49 ± 0.48 | 0.97 (active)
20 | C=CCc1ccc(OCCCOc2ccccc2C(C)=O)c(OC)c1 | 1.02 ± 0.072 | 1.08 ± 0.082 | 1.19 ± 0.049 | 0.66 ± 0.026 | 0.863 ± 0.052 | 1.07 ± 0.12 | 0.99 (active)
21 | O=C(c1cc2nc(-c3ccccc3)cc(-c3ccccc3)n2n1)N1CCCCCC1 | 0.999 ± 0.081 | 1.16 ± 0.077 | 0.976 ± 0.065 | 0.965 ± 0.035 | 1.37 ± 0.19 | 1.12 ± 0.078 | 1.02 (active)
22 | CCOC(=O)C(CCc1ccccc1)NC1CCc2ccccc2N(CC(=O)O)C1=O.Cl (stereo unspecified) | 1.13 ± 0.28 | 1.04 ± 0.072 | 1.05 ± 0.079 | 0.967 ± 0.04 | 1.24 ± 0.15 | 1.33 ± 0.21 | 1 (active)
23 | CC12CC3(C)CC(C)(C1)CC(C(=O)NC(C)(C)CO)(C2)C3 | 0.866 ± 0.067 | 0.867 ± 0.097 | 0.879 ± 0.09 | 0.996 ± 0.067 | 1.42 ± 0.096 | 1.52 ± 0.16 | 1 (active)
